{"source": "the antibiotic and cytotoxicity screens of Wong et al. (2023)", "note": "About 3,300 (8.5%) of roughly 39,000 compounds were called active. Only a selection was taken, and actives are over-represented in it overall."}
{"test_system": "HepG2", "assay": "cytotoxicity call (relative viability < 0.9)", "settings": "10 µM"}
{"smiles": "Cc1cc(=O)oc2cc(O)c(O)cc12", "cytotoxicity call": "inactive"}
{"smiles": "COc1ccc(CNC(=O)C[C@@H]2C[C@@H]3c4cc(NC(=O)NC5CCCC5)ccc4O[C@@H]3[C@H](CO)O2)cc1", "cytotoxicity call": "inactive"}
{"smiles": "C[C@H](CO)N1C[C@H](C)[C@@H](CN(C)C(=O)C2CCCCC2)OCCCC[C@H](C)Oc2ccc(NC(=O)Nc3ccc(C(F)(F)F)cc3)cc2C1=O", "cytotoxicity call": "inactive"}
{"smiles": "C[C@@H](O)c1nnc(N)[nH]1", "cytotoxicity call": "inactive"}
{"smiles": "COC(=O)CCCCCCC(=O)N/N=C/[C@H](O)[C@@H](O)[C@H](O[C@@H]1O[C@H](CO)[C@H](O)[C@H](O)[C@H]1O)[C@H](O)CO", "cytotoxicity call": "inactive"}
{"smiles": "C[C@H]1CCCCO[C@@H](CN(C)C(=O)Cc2ccccc2)[C@@H](C)CN([C@@H](C)CO)C(=O)c2cc(NS(=O)(=O)c3ccc(F)cc3)ccc2O1", "cytotoxicity call": "active"}
{"smiles": "COc1cc(/C=C/C(=O)N(C)CCN(C)C(=O)/C=C/c2cc(OC)c(OC)c(OC)c2)cc(OC)c1OC", "cytotoxicity call": "inactive"}
{"smiles": "C[C@@H]1CCCCO[C@@H](CN(C)Cc2ccc3c(c2)OCO3)[C@H](C)CN([C@H](C)CO)C(=O)c2cc(NC(=O)Nc3ccc4c(c3)OCO4)ccc2O1", "cytotoxicity call": "active"}
{"smiles": "C[C@@H]1CCCCO[C@@H](CN(C)C(=O)c2ccccc2)[C@H](C)CN([C@@H](C)CO)C(=O)c2cc(NS(=O)(=O)c3ccc(Cl)cc3)ccc2O1", "cytotoxicity call": "inactive"}
{"smiles": "C[C@@H]1CN([C@@H](C)CO)C(=O)c2cc(NC(=O)Nc3ccccc3)ccc2O[C@@H](C)CCCCO[C@@H]1CN(C)C(=O)Nc1ccccc1", "cytotoxicity call": "inactive"}
{"smiles": "C[C@H](CO)N1C[C@H](C)[C@H](CN(C)C(=O)c2ccncc2)Oc2cc(C#Cc3ccncc3)ccc2S1(=O)=O", "cytotoxicity call": "active"}
{"smiles": "CN1CCN(C(=O)C[C@H]2CC[C@H]3[C@@H](COc4ccc(NC(=O)c5cccs5)cc4C(=O)N3C)O2)CC1", "cytotoxicity call": "inactive"}
{"smiles": "COc1ccc(-c2oc3cc(O[C@H]4O[C@H](CO)[C@@H](O)[C@H](O)[C@H]4O)c(OC)c(O)c3c(=O)c2OC)cc1O", "cytotoxicity call": "inactive"}
{"smiles": "NC(=S)CS(=O)(=O)c1ccccn1", "cytotoxicity call": "inactive"}
{"smiles": "C[C@@H]1CN([C@H](C)CO)C(=O)c2cc(NS(=O)(=O)c3ccc(Cl)cc3)ccc2O[C@@H](C)CCCCO[C@H]1CN(C)C(=O)Nc1ccc(F)cc1", "cytotoxicity call": "active"}
{"smiles": "COc1ccc(S(=O)(=O)Nc2ccc3c(c2)CC(=O)N([C@@H](C)CO)C[C@@H](C)[C@H](CN(C)Cc2ccc(Oc4ccccc4)cc2)O3)cc1", "cytotoxicity call": "inactive"}
{"smiles": "O=S(=O)(O)NC1CCCCC1", "note": "[listing 2 of 2 here]", "cytotoxicity call": "active"}
{"smiles": "C[C@@H]1CN([C@@H](C)CO)C(=O)c2cc(/C=C/c3ccccc3)cnc2O[C@H]1CN(C)C(=O)c1cnccn1", "cytotoxicity call": "inactive"}
{"smiles": "O=C1C=CC(=O)N1", "cytotoxicity call": "active"}
{"smiles": "O=S(=O)(O)NC1CCCCC1", "note": "[listing 1 of 2 here]", "cytotoxicity call": "inactive"}
{"smiles": "COc1cccc(S(=O)(=O)N(C)C[C@@H]2Oc3ncc(C#CCC(C)C)cc3C(=O)N([C@@H](C)CO)C[C@@H]2C)c1", "cytotoxicity call": "inactive"}
{"smiles": "C[C@@H]1CCCCO[C@H](CN(C)C(=O)Nc2ccc(C(F)(F)F)cc2)[C@@H](C)CN([C@H](C)CO)C(=O)c2cc(NS(=O)(=O)c3cn(C)cn3)ccc2O1", "cytotoxicity call": "inactive"}
{"smiles": "CC(=O)NCC(=O)N1CCC2(CC1)C(=O)N(CC1CC1)CCN2C", "cytotoxicity call": "inactive"}
{"smiles": "Cc1noc(C)c1S(=O)(=O)Nc1ccc2c(c1)C(=O)N([C@@H](C)CO)C[C@@H](C)[C@H](CN(C)S(=O)(=O)c1cn(C)cn1)OCCCC[C@@H](C)O2", "cytotoxicity call": "inactive"}
{"smiles": "CN1CCN(C(=O)C[C@H]2CC[C@H]3[C@H](COc4ccc(NC(=O)C5CCCCC5)cc4C(=O)N3C)O2)CC1", "cytotoxicity call": "inactive"}
{"smiles": "C[C@@H]1CN([C@H](C)CO)C(=O)c2cc(NC(=O)CCC(F)(F)F)ccc2O[C@@H](C)CCCCO[C@H]1CN(C)S(=O)(=O)c1cccs1", "cytotoxicity call": "inactive"}
{"smiles": "CNS(=O)(=O)c1ccc(C)cc1", "cytotoxicity call": "inactive"}
{"smiles": "COCC(=O)N(C)C[C@@H]1Oc2cc(-c3ccc(C#N)cc3)ccc2S(=O)(=O)N([C@H](C)CO)C[C@H]1C", "cytotoxicity call": "inactive"}
{"smiles": "C[C@@H]1CN([C@H](C)CO)C(=O)Cc2cc(NC(=O)Nc3ccc(C(F)(F)F)cc3)ccc2O[C@H]1CN(C)CC1CCCCC1", "cytotoxicity call": "active"}
{"smiles": "c1ccc(Oc2ccccc2)cc1", "cytotoxicity call": "inactive"}
{"smiles": "CN(Cc1cnc2nc(N)nc(N)c2n1)c1ccc(C(=O)NC(CCC(=O)O)C(=O)O)cc1.O", "note": "(centres undefined)", "cytotoxicity call": "active"}
{"smiles": "CN(C)C(=O)c1ccc(-c2ccc3n(c2=O)C[C@H]2[C@H](CO)[C@@H](C(=O)NCCc4ccccc4)N[C@@H]32)cc1", "cytotoxicity call": "inactive"}
{"smiles": "COc1ccc(CN(C)C[C@@H]2OCCCC[C@@H](C)Oc3ccc(NC(=O)Nc4ccc(F)cc4)cc3C(=O)N([C@@H](C)CO)C[C@@H]2C)cc1", "cytotoxicity call": "inactive"}
{"smiles": "C[C@@H]1CN([C@@H](C)CO)C(=O)c2ccccc2-c2ccccc2CO[C@@H]1CN(C)C(=O)c1cc(Cl)cc(Cl)c1", "cytotoxicity call": "inactive"}
{"smiles": "C[C@@H]1CN([C@H](C)CO)C(=O)c2cc(NS(C)(=O)=O)ccc2O[C@@H]1CN(C)C(=O)Nc1ccccc1", "cytotoxicity call": "inactive"}
{"smiles": "Nc1ncnc(NC[C@H]2CCCO2)c1[N+](=O)[O-]", "cytotoxicity call": "inactive"}
{"smiles": "COc1ccc(CN(C)C[C@H]2OCCCC[C@@H](C)Oc3ccc(NC(=O)Nc4ccc5c(c4)OCO5)cc3C(=O)N([C@H](C)CO)C[C@H]2C)cc1", "cytotoxicity call": "active"}
{"smiles": "COc1ccc(NC(=O)N(C)C[C@@H]2OCCCC[C@@H](C)Oc3ccc(NC(=O)C4CCCCC4)cc3C(=O)N([C@H](C)CO)C[C@H]2C)cc1", "cytotoxicity call": "inactive"}
{"smiles": "[O-][n+]1onc2c1CCc1c-2nn(-c2ccccc2)[n+]1[O-]", "cytotoxicity call": "inactive"}
{"smiles": "COc1ccc(NC(=O)Nc2ccc3c(c2)C(=O)N([C@@H](C)CO)C[C@H](C)[C@H](CN(C)C(=O)Nc2cccc4ccccc24)O3)cc1", "cytotoxicity call": "active"}
{"smiles": "CN(C)CCCNC(=O)C[C@@H]1CC[C@@H]2[C@H](COc3ccc(NC(=O)NC4CCCC4)cc3C(=O)N2C)O1", "cytotoxicity call": "inactive"}
{"smiles": "C[C@@H]1CCCCO[C@H](CN(C)C(=O)C2CCCCC2)[C@H](C)CN([C@@H](C)CO)C(=O)c2cc(NC(=O)Nc3ccc(F)cc3)ccc2O1", "cytotoxicity call": "inactive"}
{"smiles": "C[C@H](CO)N1C[C@H](C)[C@H](CN(C)Cc2ccc(C(=O)Nc3ccccc3N)cc2)Oc2ccc(NC(=O)Nc3cccc4ccccc34)cc2CC1=O", "cytotoxicity call": "active"}
{"smiles": "C[C@@H]1CCCCO[C@H](CN(C)Cc2ccc(C(F)(F)F)cc2)[C@H](C)CN([C@H](C)CO)C(=O)c2cc(NC(=O)NC3CCCCC3)ccc2O1", "cytotoxicity call": "active"}
{"smiles": "COc1ccc2c3c(n(c2c1)C)[C@H](CO)N(Cc1ccccc1)C[C@]13CCN(CC1)C(=O)Nc1cccc(c1)F", "cytotoxicity call": "inactive"}
{"smiles": "C[C@@H]1CN([C@H](C)CO)C(=O)c2cccc(NC(=O)C3CC3)c2O[C@@H]1CN(C)S(=O)(=O)c1cccs1", "cytotoxicity call": "inactive"}
{"smiles": "C[C@@H]1CN([C@@H](C)CO)C(=O)c2cccc(NC(=O)Nc3cccc4ccccc34)c2O[C@H]1CN(C)C(=O)Nc1ccc(C(F)(F)F)cc1", "cytotoxicity call": "active"}
{"smiles": "C[C@@H]1CN([C@@H](C)CO)C(=O)c2cc(NS(=O)(=O)c3ccc(F)cc3)ccc2O[C@@H]1CN(C)Cc1ccncc1", "cytotoxicity call": "inactive"}
{"smiles": "COc1ccc(S(=O)(=O)N(C)C[C@H]2Oc3ccc(NS(=O)(=O)c4cn(C)cn4)cc3CC(=O)N([C@H](C)CO)C[C@H]2C)cc1", "cytotoxicity call": "inactive"}
{"smiles": "COc1ccc(CN(C)C[C@@H]2OCCCC[C@@H](C)Oc3ccc(NC(=O)CCC(F)(F)F)cc3C(=O)N([C@@H](C)CO)C[C@@H]2C)cc1", "cytotoxicity call": "inactive"}
{"smiles": "C[C@H](CO)N1C[C@H](C)[C@H](CN(C)Cc2ccc(Oc3ccccc3)cc2)Oc2c(NC(=O)c3nc4ccccc4s3)cccc2C1=O", "cytotoxicity call": "inactive"}
{"smiles": "COc1ccc(NC(=O)N(C)C[C@H]2Oc3ccc(NS(C)(=O)=O)cc3CC(=O)N([C@@H](C)CO)C[C@H]2C)cc1", "cytotoxicity call": "inactive"}
{"smiles": "C[C@@H]1CCCCO[C@H](CN(C)C(=O)Nc2ccc3c(c2)OCO3)[C@H](C)CN([C@@H](C)CO)C(=O)c2cc(NC(=O)CCC(F)(F)F)ccc2O1", "cytotoxicity call": "inactive"}
{"smiles": "C[C@@H]1CN([C@@H](C)CO)C(=O)Cc2cc(NC(=O)Nc3ccc(F)cc3)ccc2O[C@@H]1CN(C)Cc1ccc(-c2ccccc2)cc1", "cytotoxicity call": "active"}
{"smiles": "C[C@H](CO)N1C[C@H](C)[C@@H](CN(C)Cc2ccc3c(c2)OCO3)OCCCC[C@H](C)Oc2ccc(NC(=O)NC3CCCCC3)cc2C1=O", "cytotoxicity call": "inactive"}
{"smiles": "NC1CCN(Cc2ccccc2)CC1", "cytotoxicity call": "inactive"}
{"smiles": "CCS(=O)(=O)Nc1ccc2c(c1)C(=O)N(C)[C@@H]1CC[C@@H](CC(=O)NCc3ccc(OC)cc3)O[C@H]1CO2", "cytotoxicity call": "inactive"}
{"smiles": "COc1ccc(S(=O)(=O)Nc2ccc3c(c2)C(=O)N([C@@H](C)CO)C[C@@H](C)[C@@H](CN(C)C(=O)Nc2cccc4ccccc24)O3)cc1", "cytotoxicity call": "inactive"}
{"smiles": "C[C@H](CO)N1C[C@H](C)[C@H](CN(C)S(C)(=O)=O)Oc2ccc(NC(=O)Nc3ccc(C(F)(F)F)cc3)cc2CC1=O", "cytotoxicity call": "inactive"}
{"smiles": "Cc1ccc(S(=O)(=O)N(C)C[C@H]2Oc3ccc(NC(=O)Nc4cccc5ccccc45)cc3CC(=O)N([C@H](C)CO)C[C@H]2C)cc1", "cytotoxicity call": "inactive"}
{"smiles": "CCCNC(=O)N1C[C@H](C)[C@@H](OC)CN(C)C(=O)c2cc(NS(=O)(=O)CC(F)(F)F)ccc2OC[C@H]1C", "cytotoxicity call": "inactive"}
{"smiles": "CC(C)NC(=O)Nc1cccc2c1O[C@H](CN(C)Cc1ccc(Oc3ccccc3)cc1)[C@@H](C)CN([C@@H](C)CO)C2=O", "cytotoxicity call": "active"}
{"smiles": "COc1ccc(NC(=O)O[C@H]2[C@H](OC(=O)Nc3ccccc3-c3ccccc3)[C@H](OC(=O)Nc3ccccc3-c3ccccc3)[C@@H](OC)O[C@@H]2COC(=O)NCCCCCC(=O)NO)cc1", "cytotoxicity call": "inactive"}
{"smiles": "C[C@@H]1CN([C@@H](C)CO)C(=O)c2cc(NC(=O)Cc3cn(C)c4ccccc34)ccc2O[C@@H]1CN(C)S(C)(=O)=O", "cytotoxicity call": "inactive"}
